The supplement of paper PMC8728848
About 410 targets per protein were measured; listed, in parts, are those with the strongest signals and a random draw of the rest.

Key:
Assay in all cases: glycan array binding signal (z-score within array); higher = stronger binding
Details in all cases: glycan notation: IUPAC condensed, linker removed
[1] = target: Fuc(a1-2)Gal(b1-3)GalNAc(b1-4)[Neu5Ac(a2-3)]Gal(b1-4)Glc
How it was run: (§1)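 Glycan array binding is given as a within-array Z-score, which can be read as non-binding when negative. The arrays, 3228 of them, came from the Consortium for Functional Glycomics database and were retained only where the protein sequence was available. Z-scores were averaged across arrays of the same protein sequence at different concentrations or buffers and across linkers.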

[2] = target: Fuc(a1-2)Gal(b1-3)GlcNAc(b1-3)[Gal(b1-4)GlcNAc(b1-6)]Gal(b1-4)Glc
How it was run: as §1

[3] = target: Fuc(a1-2)Gal(b1-4)GlcNAc(b1-3)Gal(b1-4)GlcNAc
How it was run: as §1

[4] = target: Fuc(a1-2)Gal(b1-4)GlcNAc(b1-3)[Fuc(a1-3)[Gal(b1-4)]GlcNAc(b1-6)]Gal(b1-4)Glc
How it was run: as §1

[5] = target: Fuc(a1-2)Gal(b1-4)[Fuc(a1-3)]GlcNAc(b1-3)Gal(b1-4)[Fuc(a1-3)]GlcNAc
How it was run: as §1

[6] = target: Fuc(a1-2)[Gal(a1-3)]Gal(b1-4)GlcNAc(b1-3)[Fuc(a1-2)[Gal(a1-3)]Gal(b1-4)GlcNAc(b1-6)]GalNAc
How it was run: as §1

[7] = target: Fuc(a1-2)[Gal(a1-3)]Gal(b1-4)GlcNAc(b1-6)GalNAc
How it was run: as §1

[8] = target: Fuc(a1-2)[GalNAc(a1-3)]Gal(b1-3)GlcNAc(b1-2)Man(a1-3)[Fuc(a1-2)[GalNAc(a1-3)]Gal(b1-3)GlcNAc(b1-2)Man(a1-6)]Man(b1-4)GlcNAc(b1-4)GlcNAc
How it was run: as §1

[9] = target: Fuc(a1-2)[GalNAc(a1-3)]Gal(b1-4)GlcNAc(b1-3)Gal(b1-4)GlcNAc
How it was run: as §1

[10] = target: Fuc(a1-3)[Gal(b1-4)]GlcNAc(b1-2)Man(a1-3)[Fuc(a1-3)[Gal(b1-4)]GlcNAc(b1-2)Man(a1-6)]Man(b1-4)GlcNAc(b1-4)[Fuc(a1-6)]GlcNAc
How it was run: as §1

[11] = target: Fuc(a1-3)[Gal(b1-4)]GlcNAc(b1-6)GalNAc
How it was run: as §1

[12] = target: Gal(a1-3)Gal(b1-4)GlcNAc(b1-2)Man(a1-3)[Gal(a1-3)Gal(b1-4)GlcNAc(b1-2)Man(a1-6)]Man(b1-4)GlcNAc(b1-4)GlcNAc
How it was run: as §1

[13] = target: Gal(b1-3)[Fuc(a1-4)]GlcNAc
How it was run: as §1

[14] = target: Gal(b1-3)[Neu5Ac(a2-6)]GalNAc
How it was run: as §1

[15] = target: Gal(b1-4)GlcNAc(b1-2)Man(a1-3)[Gal(b1-4)GlcNAc(b1-2)Man(a1-6)]Man(b1-4)GlcNAc(b1-4)GlcNAc
How it was run: as §1

[16] = target: Gal(b1-4)GlcNAc(b1-2)Man(a1-3)[Gal(b1-4)GlcNAc(b1-2)Man(a1-6)][GlcNAc(b1-4)]Man(b1-4)GlcNAc(b1-4)[Fuc(a1-6)]GlcNAc
How it was run: as §1

[17] = target: Gal(b1-4)GlcNAc(b1-2)Man(a1-3)[GlcNAc(b1-4)][Gal(b1-4)GlcNAc(b1-2)Man(a1-6)]Man(b1-4)GlcNAc(b1-4)GlcNAc
How it was run: as §1

[18] = target: Gal(b1-4)GlcNAc(b1-2)Man(a1-6)Man(b1-4)GlcNAc(b1-4)GlcNAc
How it was run: as §1

[19] = target: Gal(b1-4)GlcNAc(b1-2)Man(a1-6)[GlcNAc(b1-2)Man(a1-3)]Man(b1-4)GlcNAc(b1-4)GlcNAc
How it was run: as §1

[20] = target: Gal(b1-4)GlcNAc(b1-3)Gal(b1-3)GalNAc
How it was run: as §1

[21] = target: Gal(b1-4)GlcNAc(b1-3)Gal(b1-4)GlcNAc(b1-3)Gal(b1-4)GlcNAc(b1-2)[Gal(b1-4)GlcNAc(b1-3)Gal(b1-4)GlcNAc(b1-3)Gal(b1-4)GlcNAc(b1-6)]Man(a1-6)[Gal(b1-4)GlcNAc(b1-3)Gal(b1-4)GlcNAc(b1-3)Gal(b1-4)GlcNAc(b1-2)Man(a1-3)]Man(b1-4)GlcNAc(b1-4)[Fuc(a1-6)]GlcNAc
How it was run: as §1

[22] = target: Gal(b1-4)GlcNAc(b1-3)Gal(b1-4)GlcNAc(b1-3)GalNAc
How it was run: as §1

Gal6S(b1-4)Glc = target: Gal6S(b1-4)Glc
How it was run: as §1

Gal6S(b1-4)GlcNAc = target: Gal6S(b1-4)GlcNAc
How it was run: as §1

[23] = target: GlcNAc(a1-3)Gal(b1-4)GlcNAc
How it was run: as §1

[24] = target: GlcNAc(a1-4)Gal(b1-4)GlcNAc
How it was run: as §1

[25] = target: GlcNAc(a1-4)Gal(b1-4)GlcNAc(b1-3)Gal(b1-4)Glc
How it was run: as §1

[26] = target: GlcNAc(a1-4)Gal(b1-4)GlcNAc(b1-3)Gal(b1-4)GlcNAc
How it was run: as §1

[27] = target: GlcNAc(a1-4)Gal(b1-4)GlcNAc(b1-3)Gal(b1-4)GlcNAc(b1-3)Gal(b1-4)GlcNAc
How it was run: as §1

[28] = target: GlcNAc(a1-4)Gal(b1-4)GlcNAc(b1-3)Gal(b1-4)[Fuc(a1-3)]GlcNAc(b1-3)Gal(b1-4)[Fuc(a1-3)]GlcNAc
How it was run: as §1

B1: SSR1 (Sclerotium rolfsii), A0A0M3KL30 (protein)
chain: TYKITVRVYQTNPDAFFHPVEKTVWKYANGGTWTITDDQHVLTMGGSGTSGTLRFHADNGESFTATFGVHNYKRWCDIVTNLAADETGMVINQQYYSQKNREEARERQLSNYQVKNAKGRNFQIVYTEAEGNDLHANLIIG
Q: With B1 as the binder, how does the “glycan array binding signal (z-score)” value [1] read?
A: -0.338

Q: And the “glycan array binding signal (z-score)” value [2]?
A: -0.321

Q: And the “glycan array binding signal (z-score)” value [3]?
A: -0.335

Q: What about the “glycan array binding signal (z-score)” value [4] of the same binder?
A: -0.328

Q: And the “glycan array binding signal (z-score)” value [5]?
A: -0.306

Q: What about the “glycan array binding signal (z-score)” value [6] of the same binder?
A: -0.325

Q: What about the “glycan array binding signal (z-score)” value [7] of the same binder?
A: -0.34

Q: And the “glycan array binding signal (z-score)” value [8]?
A: 0.338

Q: And the “glycan array binding signal (z-score)” value [9]?
A: 0.292

Q: What about the “glycan array binding signal (z-score)” value [10] of the same binder?
A: -0.33

Q: And the “glycan array binding signal (z-score)” value [11]?
A: -0.33

Q: And the “glycan array binding signal (z-score)” value [12]?
A: -0.321

Q: What about the “glycan array binding signal (z-score)” value [13] of the same binder?
A: -0.333

Q: And the “glycan array binding signal (z-score)” value [14]?
A: 0.823

Q: And the “glycan array binding signal (z-score)” value [15]?
A: -0.338

Q: What about the “glycan array binding signal (z-score)” value [16] of the same binder?
A: -0.334

Q: And the “glycan array binding signal (z-score)” value [17]?
A: -0.342

Q: And the “glycan array binding signal (z-score)” value [18]?
A: -0.337

Q: What about the “glycan array binding signal (z-score)” value [19] of the same binder?
A: 3.01

Q: What about the “glycan array binding signal (z-score)” value [20] of the same binder?
A: 1.12

Q: What about the “glycan array binding signal (z-score)” value [21] of the same binder?
A: -0.33

Q: And the “glycan array binding signal (z-score)” value [22]?
A: 0.602

Q: What about the “glycan array binding signal (z-score)” value (Gal6S(b1-4)Glc) of the same binder?
A: -0.323

Q: What about the “glycan array binding signal (z-score)” value (Gal6S(b1-4)GlcNAc) of the same binder?
A: -0.336

Q: What about the “glycan array binding signal (z-score)” value [23] of the same binder?
A: 3.12

Q: And the “glycan array binding signal (z-score)” value [24]?
A: 3.11

Q: What about the “glycan array binding signal (z-score)” value [25] of the same binder?
A: 3.37

Q: What about the “glycan array binding signal (z-score)” value [26] of the same binder?
A: 4.43

Q: What about the “glycan array binding signal (z-score)” value [27] of the same binder?
A: 6.33

Q: And the “glycan array binding signal (z-score)” value [28]?
A: 3.01
